“And” between values parts separate entries of the source, which are not always exact repeats. Equal values may be shown once. The campaign covered roughly 5,500 compounds. About 2,000 (36%) were called active. Roughly 18% stayed inconclusive and do not appear here. Cut-off read from the data, not from the text of the source: active = normalized growth mostly below about 0.91 (no sharp cut-off); inconclusive = no clear call, values can overlap the other calls; inactive = mostly above about 0.92. The list shows a part of the results.
Test: chemical genetic growth profiling, strain panel (AID 1159580);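 note: tested at 20 µM; growth read once vehicle control cultures reached saturation at 30 °C; 1 = growth at the plate median or of vehicle wells; lower values mean less growth of the strain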
Conditions: growth OD

Measured: normalized growth

N=c1nc(N2CCCCC2)cc(N)n1O
inactive: S. cerevisiae deletion strains, locus YJR075W, strain HOC1, hits give low values 1 | S. cerevisiae deletion strains, locus YKL009W, strain mrt4, hits give low values 0.948 | S. cerevisiae deletion strains, locus YKL068W, hits give low values 0.993 | S. cerevisiae deletion strains, locus YKL085W, strain MDH1 (second series), hits give low values 0.995 | S. cerevisiae deletion strains, locus YKL085W, strain MDH1, hits give low values 0.995 | S. cerevisiae deletion strains, locus YKL160W, strain elf1, hits give low values 0.969 | S. cerevisiae deletion strains, locus YKL190W, strain CNB1, hits give low values 0.996 | S. cerevisiae deletion strains, locus YKR001C, strain vps1, hits give low values 0.995 | S. cerevisiae deletion strains, locus YKR026C, strain gcn3, hits give low values 0.997 | S. cerevisiae deletion strains, locus YKR091W, strain srl3, hits give low values 0.977 | S. cerevisiae deletion strains, locus YLL001W, strain dnm1, hits give low values 0.932 | S. cerevisiae deletion strains, locus YLL026W, hits give low values 0.985 | S. cerevisiae deletion strains, locus YLL041C, strain sdh2, hits give low values 0.99 | S. cerevisiae deletion strains, locus YLR027C, strain aat2, hits give low values 1.01 | S. cerevisiae deletion strains, locus YLR039C, strain RIC1, hits give low values 0.976 | S. cerevisiae deletion strains, locus YLR058C, strain SHM2, hits give low values 0.97 | S. cerevisiae deletion strains, locus YLR102C, strain apc9, hits give low values 0.981 | S. cerevisiae deletion strains, locus YLR113W, strain HOG1, hits give low values 0.984 | S. cerevisiae deletion strains, locus YLR221C, strain rsa3, hits give low values 0.948 | S. cerevisiae deletion strains, locus YLR258W, strain gsy2, hits give low values 0.998 | S. cerevisiae deletion strains, locus YLR262C, strain YPT6 (second series), hits give low values 0.989 | S. cerevisiae deletion strains, locus YLR262C, strain YPT6, hits give low values 0.903 | S. cerevisiae deletion strains, locus YLR268W, strain sec22, hits give low values 1.08 | S. cerevisiae deletion strains, locus YLR320W, strain mms22, hits give low values 0.96 | S. cerevisiae deletion strains, locus YLR330W, strain CHS5, hits give low values 0.979 | S. cerevisiae deletion strains, locus YLR342W, strain FKS1 (second series), hits give low values 0.98 | S. cerevisiae deletion strains, locus YLR342W, strain FKS1, hits give low values 0.985 | S. cerevisiae deletion strains, locus YLR357W, strain rsc2, hits give low values 0.996 | S. cerevisiae deletion strains, locus YLR370C, strain arc18, hits give low values 0.982 | S. cerevisiae deletion strains, locus YLR371W, strain rom2, hits give low values 0.95 | S. cerevisiae deletion strains, locus YLR384C, strain iki3, hits give low values 0.987 | S. cerevisiae deletion strains, locus YLR418C, strain cdc73, hits give low values 0.994 | S. cerevisiae deletion strains, locus YML016C, strain PPZ1, hits give low values 0.973 | S. cerevisiae deletion strains, locus YML032C, strain rad52, hits give low values 0.998 | S. cerevisiae deletion strains, locus YML120C, strain ndi1, hits give low values 0.959 | S. cerevisiae deletion strains, locus YML124C, strain tub3, hits give low values 0.98 | S. cerevisiae deletion strains, locus YMR058W, strain fet3, hits give low values 0.986 | S. cerevisiae deletion strains, locus YMR078C, strain ctf18, hits give low values 0.979 | S. cerevisiae deletion strains, locus YMR125W, strain sto1, hits give low values 0.978 | S. cerevisiae deletion strains, locus YMR129W, hits give low values 0.99 | S. cerevisiae deletion strains, locus YMR205C, strain PFK2, hits give low values 0.947 | S. cerevisiae deletion strains, locus YMR223W, strain ubp8, hits give low values 0.945 | S. cerevisiae deletion strains, locus YMR231W, strain pep5, hits give low values 0.991 | S. cerevisiae deletion strains, locus YMR263W, strain SAP30, hits give low values 0.993 | S. cerevisiae deletion strains, locus YMR307W, strain GAS1, hits give low values 0.935 | S. cerevisiae deletion strains, locus YNL067W, strain RPL9B, hits give low values 0.999 | S. cerevisiae deletion strains, locus YNL071W, strain lat1, hits give low values 0.991 | S. cerevisiae deletion strains, locus YNL128W, strain TEP1, hits give low values 0.953 | S. cerevisiae deletion strains, locus YNL153C, strain GIM3, hits give low values 1.01 | S. cerevisiae deletion strains, locus YNL175C, strain NOP13, hits give low values 0.994 | S. cerevisiae deletion strains, locus YNL183C, strain NPR1, hits give low values 0.945 | S. cerevisiae deletion strains, locus YNL197C, strain WHI3, hits give low values 0.993 | S. cerevisiae deletion strains, locus YNL209W, strain ssb2, hits give low values 0.984 | S. cerevisiae deletion strains, locus YNL224C, strain SQS1, hits give low values 1.01 | S. cerevisiae deletion strains, locus YNL233W, strain BNI4, hits give low values 0.998 | S. cerevisiae deletion strains, locus YNL248C, strain rpa49, hits give low values 1 | S. cerevisiae deletion strains, locus YNL250W, strain rad50, hits give low values 0.98 | S. cerevisiae deletion strains, locus YNL271C, strain bni1, hits give low values 0.987 | S. cerevisiae deletion strains, locus YNL298W, strain CLA4, hits give low values 0.996 | S. cerevisiae deletion strains, locus YNL307C, strain MCK1, hits give low values 0.999 | S. cerevisiae deletion strains, locus YNL322C, strain KRE1 (second series), hits give low values 0.98 | S. cerevisiae deletion strains, locus YNL322C, strain KRE1, hits give low values 0.989 and 0.993 | S. cerevisiae deletion strains, locus YNR049C, strain mso1, hits give low values 0.972 | S. cerevisiae deletion strains, locus YNR052C, strain pop2, hits give low values 0.98 | S. cerevisiae deletion strains, locus YOL006C, strain TOP1, hits give low values 1.02 | S. cerevisiae deletion strains, locus YOL012C, strain htz1 0.984 | S. cerevisiae deletion strains, locus YOL147C, strain pex11, hits give low values 0.987 | S. cerevisiae deletion strains, locus YOR001W, strain rrp6, hits give low values 1.02 | S. cerevisiae deletion strains, locus YOR061W, strain CKA2, hits give low values 0.964 | S. cerevisiae deletion strains, locus YOR069W, strain VPS5, hits give low values 0.987 | S. cerevisiae deletion strains, locus YOR070C, strain gyp1, hits give low values 0.996 | S. cerevisiae deletion strains, locus YOR080W, strain dia2, hits give low values 0.984 | S. cerevisiae deletion strains, locus YOR083W, strain WHI5 (second series), hits give low values 1.01 | S. cerevisiae deletion strains, locus YOR083W, strain WHI5, hits give low values 0.974 | S. cerevisiae deletion strains, locus YOR106W, strain vam3, hits give low values 0.944 | S. cerevisiae deletion strains, locus YOR136W, strain idh2, hits give low values 0.988 | S. cerevisiae deletion strains, locus YOR144C, strain elg1, hits give low values 0.988 | S. cerevisiae deletion strains, locus YOR184W, strain ser1, hits give low values 1 | S. cerevisiae deletion strains, locus YOR231W, strain MKK1, hits give low values 1.02 | S. cerevisiae deletion strains, locus YOR265W, strain rbl2, hits give low values 0.989 | S. cerevisiae deletion strains, locus YOR270C, strain vph1, hits give low values 0.979 | S. cerevisiae deletion strains, locus YOR290C, strain snf2, hits give low values 0.896 | S. cerevisiae deletion strains, locus YOR316C, strain cot1, hits give low values 0.993 | S. cerevisiae deletion strains, locus YPL051W, strain arl3, hits give low values 1 | S. cerevisiae deletion strains, locus YPL055C, strain LGE1, hits give low values 0.988 and 0.98 | S. cerevisiae deletion strains, locus YPL078C, strain atp4, hits give low values 0.968 | S. cerevisiae deletion strains, locus YPL106C, strain sse1, hits give low values 0.948 | S. cerevisiae deletion strains, locus YPL240C, strain hsp82, hits give low values 0.981 | S. cerevisiae deletion strains, locus YPL241C, strain CIN2, hits give low values 0.976 | S. cerevisiae deletion strains, locus YPL256C, strain CLN2, hits give low values 0.993 | S. cerevisiae deletion strains, locus YPR119W, strain clb2, hits give low values 0.982 | S. cerevisiae deletion strains, locus YPR141C, strain kar3, hits give low values 0.974 | S. cerevisiae deletion strains, locus YPR163C, strain tif3, hits give low values 0.993 | S. cerevisiae deletion strains, locus YPR167C, strain met16, hits give low values 0.995 | S. cerevisiae deletion strains, strain wtn01, hits give low values 1.04 | S. cerevisiae strains, strain wild type, hits give low values 0.992

— PubChem BioAssay AID1159580 (chemical genetic matrix, 2015)
